The values that follow come from PubChem BioAssay.

“And” between values parts separate entries of the source, which are not always exact repeats. Equal entries are not always repeated. The source made the active and inactive calls. Unless noted, how the calls were made is not given here.

Assay [1] is described as follows: compounds binding Alexa647 anti-His antibody – biochemical, small-molecule microarray, 635 nm fluorescence, artefact control for SMM control protein annotation, primary screen (AID 1128).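 Further: score merges feature fluorescence with signal-to-noise for each printed compound spot.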 The note with it: higher = more signal.
For assay [2], the system named is Human papillomavirus type 1a E7 protein (residues 1-88). In words: HPV1a E7 small-molecule binders, primary screen, biochemical, small-molecule microarray, residues 1-88, 635 nm (AID 1129). Particulars: small-molecule microarray binding, fluorescence 635 nm; higher = more signal.
Assay [3] deals with Focal adhesion kinase 1 (Homo sapiens) (UniProt Q05397). In words: PTK2 protein binding on printed compound slides – biochemical, small-molecule microarray, 635/667 nm fluorescence, BSA, DTT, primary screen (AID 1130).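 Further: composite of spot emission at 667 nm and signal to noise over triplicate slides.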 Particulars: 635 nm fluorescence, higher = more signal.
Sequence of Focal adhesion kinase 1 (Homo sapiens) (Q05397 whole entry, looked up): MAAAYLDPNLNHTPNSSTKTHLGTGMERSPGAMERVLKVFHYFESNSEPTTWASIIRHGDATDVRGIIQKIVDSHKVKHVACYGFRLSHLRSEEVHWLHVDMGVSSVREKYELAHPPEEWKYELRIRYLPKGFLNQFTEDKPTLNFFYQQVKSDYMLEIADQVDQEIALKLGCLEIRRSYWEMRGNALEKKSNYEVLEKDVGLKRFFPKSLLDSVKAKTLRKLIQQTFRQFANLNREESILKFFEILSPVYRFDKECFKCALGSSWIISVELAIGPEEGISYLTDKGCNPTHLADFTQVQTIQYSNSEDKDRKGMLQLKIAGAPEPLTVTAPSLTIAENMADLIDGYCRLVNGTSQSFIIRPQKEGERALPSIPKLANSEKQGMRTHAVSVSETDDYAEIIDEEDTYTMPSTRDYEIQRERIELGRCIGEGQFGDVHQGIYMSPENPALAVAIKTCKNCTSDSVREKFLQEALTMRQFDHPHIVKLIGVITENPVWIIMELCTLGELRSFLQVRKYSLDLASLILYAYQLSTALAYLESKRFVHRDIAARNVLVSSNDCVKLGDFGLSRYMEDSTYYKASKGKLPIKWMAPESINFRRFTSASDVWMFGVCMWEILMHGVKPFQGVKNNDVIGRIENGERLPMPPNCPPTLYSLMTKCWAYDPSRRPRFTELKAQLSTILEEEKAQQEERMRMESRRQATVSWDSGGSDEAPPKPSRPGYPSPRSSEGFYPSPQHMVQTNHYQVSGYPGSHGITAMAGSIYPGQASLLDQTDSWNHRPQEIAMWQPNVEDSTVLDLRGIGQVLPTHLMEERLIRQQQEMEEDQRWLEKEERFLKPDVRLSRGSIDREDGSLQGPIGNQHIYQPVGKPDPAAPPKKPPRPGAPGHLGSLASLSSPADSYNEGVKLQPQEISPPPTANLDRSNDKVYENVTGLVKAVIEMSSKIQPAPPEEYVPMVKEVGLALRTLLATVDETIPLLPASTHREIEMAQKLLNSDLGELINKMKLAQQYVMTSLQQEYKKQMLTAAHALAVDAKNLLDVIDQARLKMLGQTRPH
Assay [4] has as its system Fibrinogen (Alexa647-labelled). The experiment in a line: Alexa647-fibrinogen binding to printed small molecules – biochemical, small-molecule microarray, 635/667 nm fluorescence, artefact control for SMM control-protein annotation, profiling panel (AID 1131).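 Further: z-score merges 667 nm fluorescence with per-spot signal-to-noise over triplicate slides.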 Particulars: fibrinogen-A647 binding fluorescence, higher = more signal.
For assay [5], the target named is Follistatin (Homo sapiens) (UniProt P19883). In words: FST protein binding to printed compounds – biochemical, small-molecule microarray, 635/667 nm fluorescence, primary screen (AID 1132). The note with it: 635 nm fluorescence, higher = more signal.
Sequence of Follistatin (Homo sapiens) (P19883 whole entry, looked up): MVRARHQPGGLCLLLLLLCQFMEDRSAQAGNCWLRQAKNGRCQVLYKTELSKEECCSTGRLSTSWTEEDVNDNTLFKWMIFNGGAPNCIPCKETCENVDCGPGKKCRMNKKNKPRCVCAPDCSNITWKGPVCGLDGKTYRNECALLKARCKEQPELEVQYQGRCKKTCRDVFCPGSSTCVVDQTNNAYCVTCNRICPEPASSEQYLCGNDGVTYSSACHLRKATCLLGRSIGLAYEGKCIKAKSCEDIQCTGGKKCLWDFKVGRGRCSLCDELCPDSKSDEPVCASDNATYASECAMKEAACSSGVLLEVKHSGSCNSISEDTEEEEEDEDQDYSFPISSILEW
Assay [6] addresses Fibroblast growth factor 2 (Homo sapiens) (UniProt P09038). In words: basic fibroblast growth factor binding to printed compounds – biochemical, small-molecule microarray, 635/667 nm fluorescence, primary screen (AID 1133). The note with it: FGF2, fluorescence 635/667, higher = more signal.
Assay [7] is described as follows: JC-1 mitochondrial potential readout, lung cancer cells – cell-based, A549, JC-1 fluorescence, basal, 24 h, 100 nL, profiling panel (AID 1138).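 Further: A549 lung adenocarcinoma cells under basal conditions with no added stimulus; test concentration not given here.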 Particulars: higher = more signal.
Assay [8] has as its system Lefty1. The experiment in a line: Lefty1 protein binding to printed compounds – biochemical, small-molecule microarray, 635/667 nm fluorescence, primary screen (AID 1139). The note with it: fluorescence 635/667, higher = more signal.
In assay [9] the test system is wheat germ agglutinin (Triticum aestivum), Alexa647-labelled. The experiment in a line: Alexa647-WGA lectin binding to printed small molecules – biochemical, small-molecule microarray, 635/667 nm fluorescence, artefact control for SMM control-protein annotation, profiling panel (AID 1140).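 Further: score merges 667 nm feature emission with signal to noise over triplicate slides.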 Particulars: WGA-A647 binding, 635 nm fluorescence, higher = more signal.
Assay [10] concerns the target Luciferin 4-monooxygenase (Photinus pyralis) (UniProt P08659). In words: inhibition of purified Photinus pyralis luciferase – biochemical, luminescence, purified enzyme, 2006 set, primary screen (AID 1141).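 Further: cell-free assay with purified firefly luciferase at 100 ng per well in PBS; test concentration not given here.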 Particulars: purified firefly luciferase, SteadyGlo luminescence, 30 min; higher = more signal, called active from +8 up or from −8 down.
In assay [11] the test system is Wnt5a (protein binding on small-molecule microarray). In words: small molecules binding Wnt5a protein – biophysical, small-molecule microarray, 635/667 nm fluorescence, primary screen (AID 1142).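 Further: fluorescence read at 667 nm with signal to noise per printed feature.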 Particulars: 635 nm fluorescence, higher = more signal.
Assay [12] can be described thus: ATP-based viability of Huh7 replicon cells – cell-based, CellTiter-Glo luminescence, basal, 48 h, cytotoxicity control for HCV replication inhibitor project, primary screen (AID 1143).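 Further: Huh7 hepatoma cells carrying a hepatitis C replication reporter with no stimulus; test concentration not given here.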 The note with it: higher = more signal, called active from +8 up or from −8 down. (In general: Replicon systems follow genome replication, usually without infectious particles.)
A short description of assay [13]: Pseudomonas biofilm growth suppression – PAO1 strain, BacTiter-Glo luminescence, LB-PBS, primary screen (AID 1144). Particulars: P. aeruginosa PAO1 biofilm, 12 h, higher = more signal.
Assay [14] can be described thus: basal CRE-LacZ reporter activity in PC12 – cell-based, unstimulated, primary screen (AID 1145). The note with it: no forskolin, luminescence, 4.5 h, higher = more signal, called active from +8 up or from −8 down.
Assay [15] in a line: forskolin-driven CRE-LacZ activity in PC12 – cell-based, CRE-LacZ reporter, forskolin-stimulated, primary screen (AID 1146).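 Further: PC12 cells with 6xCRE LacZ reporter stimulated by forskolin 10 µM; beta-galactosidase reporter signal reflecting CREB driven transcription.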 Particulars: luminescence, 4.5 h, higher = more signal, called active from +8 up or from −8 down.
In assay [16] the target is Streptavidin (Streptomyces avidinii) (UniProt P22629). The experiment in a line: compounds binding control protein streptavidin – biophysical, small-molecule microarray, 635/667 nm fluorescence, artefact control for SMM compound annotation, primary screen (AID 1147).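 Further: signal reflects streptavidin binding to arrayed compounds as a control protein.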 The note with it: higher = more signal.
Sequence of Streptavidin (Streptomyces avidinii) (P22629 whole entry, looked up): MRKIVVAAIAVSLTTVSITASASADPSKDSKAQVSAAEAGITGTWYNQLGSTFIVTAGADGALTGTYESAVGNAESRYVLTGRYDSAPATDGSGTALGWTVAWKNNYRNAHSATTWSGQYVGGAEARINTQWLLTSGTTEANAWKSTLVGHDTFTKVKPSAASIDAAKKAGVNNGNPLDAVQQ
Assay [17] can be described thus: probe aInhba binding on compound microarray – biochemical, small-molecule microarray, 635/667 nm fluorescence, primary screen (AID 1148).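 Further: score merges 667nm spot fluorescence with signal-to-noise for antibody binding to printed compounds.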 The note with it: higher = more signal.
Assay [18] concerns the target Torsin-1A (Homo sapiens) (UniProt O14656). The experiment in a line: TOR1A wild-type binding on microarray – cell lysate, small-molecule microarray, lysate, 635/667 nm, primary screen (AID 1149). Particulars: COS7 hTOR1A-WT lysate, 635 nm fluorescence, higher = more signal.
Assay [19] shares this target. In words: torsin A mutant lysate binding on microarrays – cell lysate, small-molecule microarray, COS7 lysate, 635/667 nm fluorescence, primary screen (AID 1150).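 Further: score pools 667 nm emission and signal to noise measuring lysate protein binding.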 Particulars: COS7 hTOR1A mutant lysate, 635 nm fluorescence, higher = more signal.
The test system of assay [20] is Sonic hedgehog protein (Shh). The experiment in a line: Sonic hedgehog microarray binding compounds – biochemical, small-molecule microarray, 635/667 nm fluorescence, primary screen (AID 1151).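 Further: Shh protein binding to compounds spotted on small-molecule microarray slides; score combines spot fluorescence intensity with signal-to-noise across triplicate slides.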 Particulars: 635 nm fluorescence, higher = more signal.

Sequence of Luciferin 4-monooxygenase (Photinus pyralis) (P08659 whole entry, looked up): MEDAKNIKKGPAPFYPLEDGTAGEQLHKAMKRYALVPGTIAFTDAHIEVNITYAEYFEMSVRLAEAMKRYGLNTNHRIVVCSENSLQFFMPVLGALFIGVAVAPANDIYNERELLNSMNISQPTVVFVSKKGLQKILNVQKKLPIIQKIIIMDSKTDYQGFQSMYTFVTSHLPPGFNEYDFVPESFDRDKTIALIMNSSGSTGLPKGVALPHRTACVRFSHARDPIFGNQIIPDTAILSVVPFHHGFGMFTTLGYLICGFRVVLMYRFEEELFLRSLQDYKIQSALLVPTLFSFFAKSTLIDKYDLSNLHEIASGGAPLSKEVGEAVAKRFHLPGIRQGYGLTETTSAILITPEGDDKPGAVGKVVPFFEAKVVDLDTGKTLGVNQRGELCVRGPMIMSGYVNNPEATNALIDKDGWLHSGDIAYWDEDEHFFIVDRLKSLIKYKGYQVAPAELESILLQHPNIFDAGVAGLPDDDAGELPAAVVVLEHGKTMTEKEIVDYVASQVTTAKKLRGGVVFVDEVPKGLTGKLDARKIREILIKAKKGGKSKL
Sequence of Torsin-1A (Homo sapiens) (O14656 whole entry, looked up): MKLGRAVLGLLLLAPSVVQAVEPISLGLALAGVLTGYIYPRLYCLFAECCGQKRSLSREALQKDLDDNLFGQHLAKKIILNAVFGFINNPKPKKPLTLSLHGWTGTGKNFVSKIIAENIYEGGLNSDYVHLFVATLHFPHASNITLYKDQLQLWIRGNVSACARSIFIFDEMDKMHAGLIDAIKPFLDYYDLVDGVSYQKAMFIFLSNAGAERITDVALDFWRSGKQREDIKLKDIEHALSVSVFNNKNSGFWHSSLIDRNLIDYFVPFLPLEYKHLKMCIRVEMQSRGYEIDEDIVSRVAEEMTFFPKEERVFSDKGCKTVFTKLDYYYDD
Sequence of Fibroblast growth factor 2 (Homo sapiens) (P09038 whole entry, looked up): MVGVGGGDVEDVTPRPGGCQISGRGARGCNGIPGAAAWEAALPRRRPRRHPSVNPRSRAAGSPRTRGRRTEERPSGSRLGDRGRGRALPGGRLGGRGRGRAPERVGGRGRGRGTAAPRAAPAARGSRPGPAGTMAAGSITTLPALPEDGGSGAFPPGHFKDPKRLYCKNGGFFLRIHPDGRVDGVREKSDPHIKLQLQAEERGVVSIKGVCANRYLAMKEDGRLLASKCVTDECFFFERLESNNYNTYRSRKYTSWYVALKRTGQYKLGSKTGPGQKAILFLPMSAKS

For `C=CCN(Cc1ccccc1)C(=O)C1N(c2ccc(CCO)cc2)C(=O)C2C(C(=O)O)C3C=CC21O3` (stereo not given), the composite z-score in assay [1] was -1.33 and -0.796; in [2] it was -1.49 and -1.7; in assay [3], 0.0389 and -0.704; in assay [4], -0.944 and -1.58; in [5], -2 and -2.08; in assay [6], -2.32 and -2.92. Moreover, the composite z-score was -2.53 and -1.55 in [8]; -0.0866 and 1.16 in assay [9]; -0.588 and -0.549 in assay [11]; -1.49 and -1.35 in assay [16]; -0.273 and -0.206 in assay [17]; -2.02 and -4.14 in assay [18]. The composite z-score in assay [19] was -3.2 and -2.45; in assay [20] it was -1.7 and -1.87. Further, the z-score in assay [7] is -0.571 and -0.775; in [10], -0.927 (inactive) and -0.283 (inactive); in [12], 0.012 (inactive) and -0.668 (inactive); in [13], -0.231 (inactive) and -1.01 (inactive); in assay [14], 0.195 (inactive) and -0.899 (inactive); in [15], 0.892 (inactive) and -0.29 (inactive).
With `CC(C)C(=O)N[C@@H]1CCCN1C(=O)C=Cc1ccccc1`, the composite z-score is 0.108 in [1]; 0.746 in assay [2]; 0.746 in assay [3]; 0.494 in [4]; 0.541 in [5]; 0.565 in [6]. Besides, the composite z-score in [8] was 0.813; in assay [9], -0.0087; in assay [11], -0.0494; in [16] it was 0.504; in [17] it was -0.0216; in assay [18] it was 0.841. Besides, the values for the composite z-score in [19] and in assay [20] were 0.448 and 0.605, respectively. The z-score in assay [7] was 1.81; in assay [10] it was -0.489 (inactive); in assay [12] it was 0.135 (inactive); in assay [13], 1.06 (inactive); in assay [14], 0.56 (inactive); in assay [15], 0.685 (inactive).
Consider `Cc1ccc(S(=O)(=O)OC[C@@H]2CN3[C@@H](CC[C@@H](C)[C@@H]3c3ccc(Br)cc3)C(=O)O2)cc1`, for which the composite z-score was 0.882 and -0.0006 in [1]; 0.433 and 0.434 in assay [2]; 0.0343 and 0.0817 in assay [3]; 0.555 and 0.193 in assay [4]; 0.137 and 0.577 in [5]; 0.281 and 0.102 in assay [6]. Further, the composite z-score is 0.229 and 0.512 in assay [8]; 0.382 and 0.37 in assay [9]; 0.225 and 0.0286 in assay [11]; 0.197 and 0.0059 in assay [16]; -0.0736 and 0.0173 in assay [17]; 0.478 and 0.543 in [18]. Also, the composite z-score was 0.244 and 0.594 in assay [19]; 0.566 and 0.616 in assay [20]. The z-score in [7] was -0.346 and 0.285; in [10], 0.39 (inactive) and 0.13 (inactive); in assay [12], 0.0308 (inactive) and -0.565 (inactive); in assay [13], 0.152 (inactive) and -0.0678 (inactive); in [14] it was 0.471 (inactive) and 1.22 (inactive); in [15] it was 0.599 (inactive) and -0.853 (inactive).
On to `C#CCN1C(/C=C/c2ccccc2)C(=O)OC[C@H]1c1ccccc1` (stereo not given in full), for which the composite z-score in [1] is 0.195 and 0.338; in assay [2] it was 0.455 and 0.0982; in assay [3], 0.0124 and 0.142; in [4], -0.106 and 0.137; in [5], 1.28 and 0.768; in [6], 0.441 and 1.07. The composite z-score was 0.622 and 0.295 in assay [8]; -0.19 and 0.017 in assay [9]; 0.161 and 0.111 in [11]; -0.0296 and -0.175 in assay [16]; -0.0853 and 0.0807 in [17]; 0.419 and -0.479 in [18]. The composite z-score in [19] is 0.436 and 0.128; in [20], 0.713 and 1.03. The z-score in [7] was -0.411 and -1; in assay [10] it was -0.415 (inactive) and 0.754 (inactive); in assay [12] it was -5.93 (inactive) and -0.403 (inactive); in assay [13] it was -0.793 (inactive); in assay [14] it was 2.48 (inactive) and -0.682 (inactive); in [15], -1.66 (inactive) and -0.836 (inactive).
